Screens: PubChem BioAssay, several laboratories
Compounds with a hit are over-represented: about 4.2% of the library has one in this group of screens.
TIM10 inh: growth inhibitors of isogenic TIM10 control yeast, primary screen, counter-screen for tim10-1 yeast inhibitor project, luminescence, uHTS; inhibition, % at 10 µM; 330,000 tested, 1.4% active; S. cerevisiae TIM10 strain growth, BacTiter-Glo luminescence, 24 h;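 active means inhibition of 40% or more at the single tested concentration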;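 further: wild-type TIM10 isogenic control strain grown at permissive 25 °C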
NLRP3 yeast inh: NALP3 inflammasome inhibitors in reconstituted yeast, primary screen, luminescence, uHTS | Yeast reconstituted NLRP3/ASC/caspase-1, beta-gal luminescence, 24 h | inhibition, % at 10 µM | 330,000 tested, 0.39% active | AID 2825, 2010;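 active means inhibition of 50% or more; inactive means inhibition below 50%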;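 further: plate controls were induced DMSO wells for no effect and uninduced yeast grown without galactose for full effect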
tim23-1 inh: growth inhibitors of tim23-1 mutant yeast, primary screen, luminescence, uHTS; AID 463212, 2010; S. cerevisiae tim23-1 growth, BacTiter-Glo luminescence, 24 h; 330,000 tested, 1.3% active; inhibition, % at 20 µM;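 active means growth inhibition of the mutant yeast at or above 50%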;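 further: temperature-sensitive mutant grown at 25 °C; plate controls were DMSO-treated mutant yeast for no effect and medium wells lacking yeast for full effect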
NALP1 yeast inh: NALP1 inflammasome inhibitors in reconstituted yeast, colorimetric, S. cerevisiae, triplicate retest | S. cerevisiae NALP1/ASC/caspase-1 growth, X-gal OD620, 72 h | inhibition, % at 10 µM | 280,000 tested, 0.61% active | AID 2071, 2009; in the data active means inhibition mostly above about 24%, no sharp cut-off; inactive means mostly below about 32%
V-ATPase pHluor: regulators of yeast V-ATPase proton pumping, primary screen, pHLuorin cytosolic pH fluorescence; S. cerevisiae; response, % at 10 µM; 350,000 tested, 0.37% active; in the data active means response mostly above about 7.3%, no sharp cut-off; inactive means mostly below about 5.4%; further: actives read high
tim10-1 inh: growth inhibitors of tim10-1 mutant yeast, primary screen, luminescence, uHTS; inhibition, % at 20 µM; S. cerevisiae tim10-1 ts strain growth, BacTiter-Glo, 24 h; 330,000 tested, 2.2% active;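 active means inhibition of at least 40%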;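 further: mutant grown at 25 °C; 0% = DMSO wells with yeast and 100% = wells holding no yeast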
Starred values were filed as active, the others as inactive; . = no result shown; ! = a repeat was not active.

SMILES	TIM10 inh	NLRP3 yeast inh	tim23-1 inh	NALP1 yeast inh	V-ATPase pHluor	tim10-1 inh
CC(C)N1CCN(C(=O)c2ccc([N+](=O)[O-])cc2)CC1	7.6	14.5	6.7	.	0.7	6.5
CCOC(=O)c1[nH]ncc1CN1CCCC(C(=O)c2cc(Cl)ccc2OC)C1 (configuration not stated)	-5.1	10.0	15.1	33.0*	2.5	-2.4
CN(C)/C=N/c1sccc1C(N)=O	-10.2	21.2	2.3	4.7	16.4*	15.0
CCC1=CC(c2ccccc2)n2ncnc2N1 (configuration not stated)	-6.7	9.3	-19.3	.	14.1*	-20.2
Cc1ccc(C)c(C(=O)CN2C3=NCCCN3c3ccccc32)c1	4.6	-8.1	11.0	33.3*	-0.2	7.0
Cc1cccc(NC(=O)C2CC(=O)n3cnnc3S2)c1 (configuration not stated)	34.6	8.0	4.5	40.4*	1.9	19.8
O=C(Nc1ccc2c(c1)OCO2)c1ccc(Br)o1	-5.3	34.5	8.4	7.9	-2.7	-25.5
CCC/C(O)=C1\C(=O)CCCC1=NCCc1c(C)[nH]c2ccc(OC)cc12	14.3	2.3	10.9	19.0*	4.2	21.2
CC[n+]1c(/C=C2\Sc3ccccc3N2C)ccc2cccc(C)c21	.	.	.	100.3*	1.6	.
O=P(c1ccccc1)(c1ccccc1)C(O)c1cccs1 (configuration not stated)	.	.	.	.	2.7	.
CCCCCCOc1ccc(/C(C)=N/NC2=NCCN2)cc1	-41.3	29.4	47.6	87.6*	0.5	-120.1
O=C(Nc1cc(S(=O)(=O)N2CCOCC2)ccc1N1CCCC1)c1ccc2c(c1)S(=O)(=O)c1ccccc1C2=O	15.9	-2.4	17.7	7.9	3.0	13.5
Brc1ccccc1OCCN1CCOCC1	-3.5	18.4	3.7	8.9	-2.1	-13.8
CN(C(=O)COC(=O)c1cc(-c2ccc(Cl)s2)nc2ccccc12)C1CCS(=O)(=O)C1 (configuration not stated)	-14.3	27.9	12.2	-6.6	12.1*	-6.7
Cn1c(=O)c([N+](=O)[O-])c(Cl)c2ccccc21	.	.	.	-1.3	32.3*	.
Cc1ccc(C(C)C)c(OCC(=O)Nc2ccccc2N2CCN(C)CC2)c1	2.5	10.9	36.7	26.8*	0.3	31.7
O=C1Nc2ccc(Br)cc2/C1=C/C(=O)c1ccccc1	.	.	.	.	-3.2	.
CCCCOc1ccccc1C(=O)N(Cc1ccco1)C1CCS(=O)(=O)C1 (configuration not stated)	3.1	0.6	15.3	2.9	-1.8	5.0
Cc1cccc(S(=O)(=O)Nc2ccc(-n3c(C)nc4ccccc4c3=O)cc2)c1	20.4	16.6	8.4	.	-0.2	16.7
Cc1cccc(NC(=O)CSc2nnc(CNC(=O)c3cccs3)o2)c1C	1.3	-2.8	13.1	6.4	0.0	5.1
O=C(c1nc2n(n1)C(c1ccc(Cl)cc1)C=C(c1ccccc1)N2)N1CCOCC1 (configuration not stated)	11.8	-22.8	9.7	30.9*	0.2	29.4
Cc1ccccc1C(=O)Nc1ccccc1	-13.0	6.9	1.7	31.4*	-1.9	-14.5
C[C@H](CO)N1C[C@H](C)[C@@H](CN(C)C(=O)c2ccc(F)cc2)Oc2cc(Br)ccc2S1(=O)=O	.	.	.	.	3.1	.
C=C(C)CNC(=S)N/N=C/C1=CCC2CC1C2(C)C (configuration not stated)	18.7	15.2	33.0	22.8	0.2	17.2
NS(=O)(=O)c1ccc(NC(=S)NC(=O)c2ccco2)cc1	16.3	10.7	10.6	41.2*!	-5.0	7.9
SMILES	TIM10 inh	NLRP3 yeast inh	tim23-1 inh	NALP1 yeast inh	V-ATPase pHluor	tim10-1 inh
CS(=O)(=O)c1nc(-c2ccco2)cc(C(F)(F)F)n1	25.0	37.3	13.5	61.3*	.	16.8
O=[N+]([O-])c1ccc(SNc2ccccc2)c([N+](=O)[O-])c1	.	.	.	.	-2.3	.
Cc1cccc(NC(=O)C2CCCN2C(=O)Oc2ccccc2)c1 (configuration not stated)	17.0	6.7	22.8	44.9*	1.6	17.9
CCOc1ccc(S(=O)(=O)N2CCC(C(=O)NCc3ccccc3CN3CCCC3)CC2)cc1	5.5	19.2	3.8	.	-1.4	2.9
CCCn1nnc(NC(=O)Cc2ccccc2)n1	1.7	13.9	15.7	14.3	0.8	11.3
COC(=O)c1ccccc1NC(=O)C/C(C)=N/NC(=O)CC#N	-6.9	26.0	14.9	33.6*	7.7	-19.4
